Inconclusive results are not listed. Unmarked numbers belong to inactive results. Active and inactive are the calls of the source. Calls follow the shape of the dose curve; as a rule, active = well fitted cell-killing curve with a large enough effect in the repeat runs; inconclusive = weak or mixed curves; inactive = flat fitted curve, though single readings scatter.
Test: qHTS RealTime-Glo MT Cell Viability Assay in HepG2 cells - 16 hour (AID 1224885); also: nearly all actives have a fitted effect of over 50% in size
Conditions: RealTime-Glo luminescence; series mostly up to 76.8 µM; activity change, negative = cytotoxic: at the top concentration
Description: U.S. Tox21 Program National Center for Advancing Translational Sciences [NCATS] NIH Chemical Genomics Center [NCGC] U.S. Environmental Protection Agency [EPA] National Institutes of Environmental Health Sciences [NIEHS] National Toxicology Program [NTP] U.S. Food and Drug Administration [FDA] Tox21 Assay Overview: Measure of cell viability is critical in the cell-base assay. Analysis of cell viability is necessary for the characterization of cell responses to cytotoxic drugs and environmental stress. A RealTime-Glo MT Cell Viability Assay to monitor cell viability in real time of continues cell culture during 40 hours of compound treatment was used to screen Tox21 10K library compounds in HepG2 cells. The RealTime-Glo MT Cell Viability Assay is a nonlytic, homogeneous, bioluminescent method to measure cell viability in real time using a simple, plate-based method. The assay involves adding NanoLuc luciferase and a cell-permeant prosubstrate to cells in culture. Viable cells reduce the proprietary prosubstrate to generate a substrate for NanoLuc luciferase. This substrate diffuses from cells into the surrounding culture medium, where it is rapidly used by the NanoLuc Enzyme to produce a luminescent signal. The signal correlates with the number of viable cells, making the assay well suited for cytotoxicity studies.
Tox21 Assay Protocol Summary: The mixture of HepG2 cell suspension and reagents were dispensed at 600cells/6 ul/well in 1536-well tissue culture treated black solid bottom plates using a Multidrop dispenser. After the assay plates were incubated at a 37 C/5% CO2 incubator for 5 hours, 23 nL of compounds dissolved in DMSO, positive and negative controls was transferred to the assay plate by a pintool work station. The plates were incubated at 37 C for 40 hours. The luminescence intensity were measured at 0h, 8h, 16h, 24h, 32h and 40h time points using ViewLux plate reader during compound treatment.
% is scaled to controls: 0 for no effect and ±100 for the full control effect; potency is read from the fitted curve at half-maximal effect.

Compound	activity change, negative = cytotoxic	Potency
O=c1[nH]cccc1O	0.679%	–
CCc1cccc(C)c1N(C(=O)C(=O)O)C(C)COC (stereo not given)	-0.158%	–
c1ccc2occc2c1	7.78%	–
C=CC(=O)O[C@H]1C[C@@H]2CC[C@@]1(C)C2(C)C	1.19%	–
CCCCCc1ccc(O)cc1	-11.5%	–
CC(=O)[C@]1(O)Cc2c(O)c3c(c(O)c2[C@@H](O[C@H]2C[C@H](N)[C@H](O)[C@H](C)O2)C1)C(=O)c1ccccc1C3=O	–	12 µM (active)
CCCC(=O)c1cc(O)c(O)cc1O	0.765%	–
CC1(C)[C@H]2CC[C@]1(C)C(=O)C2	0.337%	–
Nc1cc([N+](=O)[O-])cc(Cl)c1O	-4.47%	–
COc1cc(OC)nc(NC(=O)NS(=O)(=O)Nc2ccccc2C(=O)N(C)C)n1	-1.02%	–
CC(C)(C)C1=CC(=O)C(C(C)(C)C)=CC1=O	-5.74% [at 35.3 µM]	–
c1ccc(-c2nc3ccccc3[nH]2)cc1	-16.7%	–
CCc1cccc(CC)c1	0.929%	–
CCOc1ccc([N+](=O)[O-])cc1	-14.6%	–
c1ccc2cc3c4ccccc4c4ccccc4c3cc2c1	-1.97%	–
Cc1ccc(Cl)c(N)c1Cl	-15.2%	–
CCN(CC)c1ccc(N=Nc2ccccc2)cc1	-15%	–
C1=CCCC1	0.892%	–
CCOC=C(C(=O)OCC)C(=O)OCC	-1.15%	–
Nc1ccc2c(S(=O)(=O)O)cccc2c1S(=O)(=O)O	1.3% [at 35.3 µM]	–

Compound	activity change, negative = cytotoxic	Potency
Oc1ccc2c(c1)CCC2	2.21%	–
[Cl][Dy]([Cl])[Cl]	-24.2%	–
O=S(=O)(c1ccc(OCc2ccccc2)cc1)c1ccccc1O	-20.9%	–
C=C(C)C1CCC(C)CC1O (stereo not given)	3.51%	–
Cn1ccnc1	0.264%	–
CC(=O)CC(N)=O	1.62%	–
CC(C)c1ccc2sc3ccccc3c(=O)c2c1	-17.7%	–
Cc1ccc2sc3cccc(C)c3c2c1	-1.69%	–
NCc1cccc(C2CCN(C(=O)c3ccc(C#Cc4ccccc4F)o3)CC2)c1	–	49 µM (active)
O=C1CCC/C=C\CCCCCCCCCC1	-11.5%	–
C=C[Si](C)(C)Cl	-9.49% [at 6.97 µM]	–
c1ccc(C[P+](c2ccccc2)(c2ccccc2)c2ccccc2)cc1	-28.8%	–
Nc1cc([N+](=O)[O-])ccc1Cl	0.762%	–
c1ccc(-c2ccccc2-c2ccccc2)cc1	-1.9%	–
CC(C)=NNC(N)=S	-1.04%	–
CCN(CC)c1ccc(C=O)cc1	-1.37%	–
CCOc1nc(F)cc2nc(S(=O)(=O)Nc3c(Cl)cccc3C(=O)OC)nn12	-1.89%	–
CCC(C)(C)c1ccc(CC(C)CN2C[C@@H](C)O[C@@H](C)C2)cc1 (stereo not given in full)	-16.5% [at 35.3 µM]	–
CC1=CC[C@@H](C(C)(C)O)CC1	-2.64%	–
O=[N+]([O-])c1ccc(O)c2ncccc12	-26.1% [at 35.3 µM]	–
